# Source: PubChem (several laboratories)
# MLLE-PAM2 inh = blocks PAM2 peptide binding to the PABP1 MLLE domain. P11940. GST-MLLE / FITC-PAM2 fluorescence polarization. inhibition, % at 20 µM. 360,000 compounds, 0.36% hits; in the data active means inhibition above about 35%, passing the limit was not always enough;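 further: plate controls were DMSO wells with GST-MLLE for no effect and wells lacking GST-MLLE protein for full effect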
# PABP polyA inh = PABP-poly(A) binding inhibition; P11940; PABP-poly(A) RNA binding, fluorescence polarization; inhibition, % at 35 µM; 290,000 compounds, 1% hits; AID 2014;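 further: calls also rest on retests at 20 µM and on dose response follow-up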
# ALR inh = inhibitors of human sulfhydryl oxidase ALR. inhibition, % (concentration not given with the values). P55789. 290,000 compounds, 3.8% hits. purified ALR, DTT oxidation, H2O2 HRP-luminol luminescence;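 active means mean replicate inhibition above about 79%, with every replicate also reaching it, limit read from the data; inconclusive means only one of the two criteria met; inactive means mean below limit and not every replicate reaching it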
# Target sequence (P55789 whole entry, looked up): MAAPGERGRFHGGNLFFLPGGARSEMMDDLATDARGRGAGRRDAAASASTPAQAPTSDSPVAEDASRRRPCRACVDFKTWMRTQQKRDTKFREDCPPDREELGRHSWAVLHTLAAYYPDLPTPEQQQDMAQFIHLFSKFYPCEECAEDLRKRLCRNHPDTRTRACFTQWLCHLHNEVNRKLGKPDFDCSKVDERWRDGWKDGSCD
# eIF4H FP inh = inhibitors of RNA binding by human eIF4H | AID 2012 | 290,000 compounds, 0.94% hits | eIF4H fluorescence polarization binding assay | inhibition, % at 35 µM;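 further: calls also rest on retests at 20 µM and on dose response follow-up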
# UBC9 SUMO inh = SUMOylation inhibition; P63279; inhibition, % at 35 µM; 290,000 compounds, 0.36% hits; HTRF SUMOylation assay, SAE1/SAE2 + UBC9, in vitro; AID 2006; in the data active means inhibition above about 50%, passing the limit was not always enough; inconclusive means no clear call, values can overlap the other calls
# Target sequence (P63279 whole entry, looked up): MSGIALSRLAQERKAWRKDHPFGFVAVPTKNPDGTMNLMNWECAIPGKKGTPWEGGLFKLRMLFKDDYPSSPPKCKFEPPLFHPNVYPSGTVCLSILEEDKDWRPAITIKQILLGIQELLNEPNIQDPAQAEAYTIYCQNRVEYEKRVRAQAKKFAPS
# Efflux pump inh = blocks antifungal efflux pumps in multiplex yeast assay; inhibition, % at 10 µM; S. cerevisiae Candida pump triplex, Nile Red efflux; 330,000 compounds, 0.44% hits;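 active means plate passing quality check with inhibition over a set limit, or well fluorescence over plate mean plus 4 SD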;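 further: Nile Red retained in pooled yeast measured as flow cytometry median fluorescence; 0% = buffer negative control and 100% = Enniatin B positive control; higher means more Nile Red kept so more efflux inhibition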
# * hit, by the source's call; i = inactive; u = inconclusive; x = not tested or not shown. Shown are actives, neighbours in structure and some others; about 4.7% of the full set was active somewhere. Unless noted, how the calls were made is not given here.
SMILES,MLLE-PAM2 inh,PABP polyA inh,ALR inh,eIF4H FP inh,UBC9 SUMO inh,Efflux pump inh
O=C(O)c1ccc(-n2c(/C=C/c3ccccc3)nc3ccccc3c2=O)cc1,-6,6,99*,1,6,0
Cc1ccc(SCC(=O)O/N=C(\N)c2ccc([N+](=O)[O-])cc2)cc1,28,3,98*,-6,-15,0
S=c1[nH]nc(-c2ccco2)n1/N=C/C(Cl)=C/c1ccccc1,-92,14,97*,6,23,0
Cc1cc(=O)[nH]c(SCC(=O)c2ccc(O)c(O)c2)n1,16,14,99*,34,61,0
COc1ccc(S(=O)(=O)NCCc2nnc3ccc(SCC(=O)Nc4nc(C)cs4)nn23)cc1,9,2,89*,-4,24,1
Cc1ccc2c(c1)[C@H]1OCC[C@H]1[C@@H](c1ccncc1)N2,3,6,x,-17,22,0
O=C(COc1ccccc1Cl)Nc1ccc(S(=O)(=O)N2CCOCC2)cc1,0,3,-2,4,-2,0
Cc1ccccc1SCC(=O)NC1CCOC1=O (stereo unspecified),40*,2,-1,4,-5,0
O=C(CCN1CCOCC1)N1CCCC(Nc2cccc(F)c2)C1 (stereo unspecified),6,-12,26,-2,18,0
COc1cccc(CN(C)C(=O)c2ccc(N3CCCC3)c([N+](=O)[O-])c2)c1,-2,6,-16,-12,0,0
COc1ccccc1NC(=O)CSC1=NCCN1,30,2,98*,3,-5,0
O=C(O)c1ccc(NCc2ccncc2)cc1,-10,11,2,5,-9,1
COc1cc2sc3cc(NCC[C@@H]4CCCN4C)ccc3c(=O)c2cc1OC,-26,x,52,x,x,0
Cc1cc(Cl)ccc1-n1c(-c2cccnc2)n[nH]c1=S,-18,-4,66,-4,-15,0
O=S(=O)(Nc1nc2c(s1)CCCC2)c1ccc2ccccc2c1,1,-12,48,3,30,0
CCOC(=O)CC(=O)CSCC(=O)Nc1ccc(C)cc1,34,0,100*,-5,8,0
Cc1ccc([C@H]2C[C@H](O)[C@@H](n3cc(-c4ccc(F)cc4)nn3)CN2C(=O)C2CCCCC2)cc1,-4,x,x,x,x,x
COc1ccc(C(=O)COC(=O)CCN2C(=O)C3CC=CCC3C2=O)c(OC)c1 (stereo unspecified),0,x,x,x,x,x
COCCn1c(N)c(C#N)c2nc3ccccc3nc21,-11,-2,-13,-3,81*,0
Cn1cccc1CC(=O)N/N=C\c1ccccc1,3,11,66,-9,7,0
CCOc1c(Br)cc(CNc2ccc3c(c2)OCCO3)cc1OC,5,-10,47,0,-6,0
Cc1ccc2c(c1)c1ccc3c(c1n2C)C(=O)C=CC3=O,42*,6,x,24,19,x
CN(C)S(=O)(=O)c1cccc(-c2cn3cc(Cl)ccc3n2)c1,1,8,98*,2,9,0
CCn1c(SCC(=O)Nc2ccccc2OC)nc2ccccc2c1=O,3,-11,6,5,5,0
CN(C)S(=O)(=O)n1cc(/C=C(\NC(=O)c2ccccc2Cl)C(=O)NCCN2CCOCC2)c2ccccc21,8,0,-2,-7,1,0
SMILES,MLLE-PAM2 inh,PABP polyA inh,ALR inh,eIF4H FP inh,UBC9 SUMO inh,Efflux pump inh
CC(=O)Nc1ccc(S(=O)(=O)Nc2ccccc2C(=O)N2CCCCC2)cc1,0,-7,3,0,13,1
OC[C@@H]1CN(Cc2ccco2)C[C@H](n2cnc3c(NC4CC4)ncnc32)O1,3,x,x,x,x,x
CCCCc1ccc(NC(=O)CSc2nc(=O)n(CCCN3CCOCC3)c3c2CCC3)cc1,-3,x,99*,x,x,1
O=S(=O)(NC1CCCCC1Nc1ccccc1)c1ccccc1 (stereo unspecified),9,3,99*,4,-5,0
Cn1c(NC(=O)CCc2ccccc2)cc(=O)n(C)c1=O,11,0,0,6,5,0
C[C@H](CO)N1C[C@H](C)[C@@H](CN(C)C(=O)Nc2ccc(C(F)(F)F)cc2)Oc2c(NS(=O)(=O)c3ccc(F)cc3)cccc2C1=O,-10,x,x,x,x,1
Cc1ccc(C)c(-c2nc3ccc(N)cc3[nH]2)c1,-2,0,99*,-6,50*,0
COC(C(=O)NC(C(C)C)C(C)C)c1ccccc1 (stereo unspecified),5,-9,-7,-2,3,0
CCn1c(N)c(C(=O)NC2CCCCC2)sc1=S,42*,-5,98*,2,-5,0
COc1ccc([C@H]2N[C@]3(CCCN(Cc4ccc(C(F)(F)F)cc4)C3=O)[C@H]3C(=O)N(Cc4ccccc4)C(=O)[C@@H]23)cc1,-1,x,x,x,x,x
Cc1cc2c(Nc3ccccc3O)ncnc2s1,-1,x,x,x,x,x
COc1ccccc1/C=C/C(=O)N1CCN(S(=O)(=O)c2cc(C)ccc2C)CC1,-5,x,x,x,x,0
CC(=O)N1CCN(c2ccc(NCc3ccc(Br)o3)cc2)CC1,19,x,99*,x,x,0
COC(Cc1n[nH]c(=S)n1-c1ccccc1)OC,10,-9,93*,-11,34,0
CCCCCC(=O)N1C[C@@H](n2cc(-c3ccc(F)cc3)nn2)[C@H](O)C[C@@H]1c1ccc(OC)cc1,-2,x,x,x,x,x
O=C(CSc1ccccc1C(=O)O)NC1CCCCCC1,79*,-6,-8,3,-2,0
Cn1c(CO)nc2cc(N)ccc21,-1,8,80*,-3,10,0
COc1ccc(-c2cc(C(F)(F)F)n3nc(C(=O)NCc4ccco4)cc3n2)cc1,4,-4,0,-4,34,0
CCN(CC)c1ccc(CN(C(=O)c2cccs2)C2CCS(=O)(=O)C2)cc1 (stereo unspecified),-22,x,99*,x,x,0
O=C(COC(=O)c1ccc(F)c(S(=O)(=O)N2CCOCC2)c1)Nc1ccc2[nH]c(=O)[nH]c2c1,-77,x,-1,x,x,0
O=C(O)c1cc(-c2ccc(/C=C3/SC(=S)N(Cc4ccccc4)C3=O)o2)ccc1Cl,i,9.1*,x,86*,46,x
